The record followed here is PubChem BioAssay (NCI).

A short description of assay [1]: NCI Yeast Anticancer Drug Screen. Data for the rad50 strain (AID 155).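 Note: 0% = growth of vehicle-only cultures of the same strain.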 The settings on record: S. cerevisiae rad50 strain growth inhibition, active compounds read high. An outline of the steps: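 Genetically altered yeast (DNA repair pathway); compound treatment; growth inhibition vs vehicle ctrl.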
A short description of assay [2]: NCI Yeast Anticancer Drug Screen. Data for the mec2-1 strain (AID 157). The settings on record: S. cerevisiae mec2-1 strain, active compounds read high. In outline:
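Using mec2-1 yeast: add compound, measure growth, express inhibition versus vehicle-treated cultures.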

Assay [3] in a line: NCI Yeast Anticancer Drug Screen. Data for the sgs1 mgt1 strain (AID 161).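 Note: 0% = growth of cultures given vehicle only.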 The following applies: S. cerevisiae sgs1 mgt1 strain, active compounds read high. In outline: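 Yeast cells carrying a defined DNA-repair defect were exposed to test compounds. Growth inhibition was measured relative to vehicle-treated controls.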
Assay [4] can be described thus: NCI Yeast Anticancer Drug Screen. Data for the cln2 rad14 strain (AID 165).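 Note: 0% = growth equal to vehicle treated cultures.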 The settings on record: S. cerevisiae cln2 rad14 strain, active compounds read high. An outline of the steps: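 Yeast strain cln2 rad14, bearing defects in cell cycle control and DNA repair, serves as the test system; values reflect growth inhibition compared with vehicle.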
A short description of assay [5]: NCI Yeast Anticancer Drug Screen. Data for the bub3 strain (AID 167). The settings on record: S. cerevisiae bub3 mutant strain, active compounds read high. In outline: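 Yeast carrying a defined mutation is treated with each compound, and growth is compared with that of vehicle-exposed cells to give inhibition.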
Assay [6] in a line: NCI Yeast Anticancer Drug Screen. Data for the mlh1 rad18 strain (AID 175). The settings on record: S. cerevisiae mlh1 rad18 strain growth inhibition, active compounds read high. In outline: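 Steps: expose repair-defective yeast to compound; measure growth; express inhibition against vehicle-treated controls.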
Where [7] appears, read: at 5.0 µM (retest, dose inferred, filed as 0.5).
Where [8] appears, read: at 50.0 µM (retest, dose inferred, filed as 5.0).

About 79,000 compounds went through this panel and 15% of them were active in at least one assay; those are over-represented in the sample as a whole. A number with no mark means an inactive call. The source made the active and inactive calls. Cut-off read from the data, not from the text of the source: active = growth inhibition above about 70%; inactive = the rest.

For `Cc1[nH]c2ccccc2c1SCc1ccccc1`, the growth inhibition in assay [1] (setting [7]) was -5%; in assay [1] (setting [8]) it was 99% (active); in assay [1] (at 50.0 µM) it was 99.2% (active); in assay [2] (setting [7]), 2%; in assay [2] (setting [8]), 100% (active); in assay [2] (at 50.0 µM), 99.7% (active). The growth inhibition in assay [3] (setting [7]) was 0%; in assay [3] (setting [8]), 100% (active); in assay [3] (at 50.0 µM) it was 99.5% (active); in assay [4] (setting [7]) it was -2%; in assay [4] (setting [8]), 99% (active); in assay [4] (at 50.0 µM), 99.3% (active). In addition, the growth inhibition in assay [5] (setting [7]) was -6%; in assay [5] (setting [8]) it was 99% (active); in assay [5] (at 50.0 µM), 99.5% (active); in assay [6] (setting [7]) it was -7%; in assay [6] (setting [8]) it was 98% (active); in assay [6] (at 50.0 µM), 99.3% (active).
Consider `CCc1cccc(C)c1N1C(=O)C(=O)C(c2nc3ccccc3o2)/C(=N\NS(=O)(=O)c2ccc(C)cc2)C1=O` (stereo not drawn), for which the growth inhibition was 7% in assay [1] (setting [7]); 0% in assay [1] (setting [8]); -6.6% in assay [1] (at 50.0 µM); 15% in assay [2] (setting [7]); 34% in assay [2] (setting [8]); 14.2% in assay [2] (at 50.0 µM). The growth inhibition is 6% in assay [3] (setting [7]); 2% in assay [3] (setting [8]); 4.4% in assay [3] (at 50.0 µM); 8% in assay [4] (setting [7]); -2% in assay [4] (setting [8]); 36% in assay [4] (at 50.0 µM). Moreover, the growth inhibition was 8% in assay [5] (setting [7]); 14% in assay [5] (setting [8]); 6.6% in assay [5] (at 50.0 µM); 5% in assay [6] (setting [7]); 15% in assay [6] (setting [8]); 0.25% in assay [6] (at 50.0 µM).
As for `O=C(O)/C(Cl)=C(/Cl)C(=O)Nc1cccc(Cl)c1`, the growth inhibition in assay [1] (setting [7]) was 45%; in assay [1] (setting [8]) it was 98% (active); in assay [1] (at 50.0 µM) it was 90.9% (active); in assay [2] (setting [7]) it was 50%; in assay [2] (setting [8]), 100% (active); in assay [2] (at 50.0 µM), 86.2% (active). The growth inhibition in assay [3] (setting [7]) is 42%; in assay [3] (setting [8]), 100% (active); in assay [3] (at 50.0 µM), 88.6% (active); in assay [4] (setting [7]), 32%; in assay [4] (setting [8]) it was 99% (active); in assay [4] (at 50.0 µM), 89.1% (active). Besides, the growth inhibition in assay [5] (setting [7]) was 63%; in assay [5] (setting [8]) it was 99% (active); in assay [5] (at 50.0 µM), 89.9% (active); in assay [6] (setting [7]) it was 50%; in assay [6] (setting [8]) it was 99% (active); in assay [6] (at 50.0 µM), 92.4% (active).
Turning to `Nc1nn2c(C(Br)Br)cc(C(Br)Br)nc2c1[N+](=O)[O-]`, the growth inhibition is 100% (active) in assay [1] (setting [7]); 100% (active) in assay [1] (setting [8]); 99.5% (active) in assay [1] (at 50.0 µM); 100% (active) in assay [2] (setting [7]); 100% (active) in assay [2] (setting [8]); 99.5% (active) in assay [2] (at 50.0 µM). The growth inhibition is 100% (active) in assay [3] (setting [7]); 100% (active) in assay [3] (setting [8]); 99.5% (active) in assay [3] (at 50.0 µM); 99% (active) in assay [4] (setting [7]); 99% (active) in assay [4] (setting [8]); 99.4% (active) in assay [4] (at 50.0 µM). Further, the growth inhibition in assay [5] (setting [7]) is 100% (active); in assay [5] (setting [8]) it was 100% (active); in assay [5] (at 50.0 µM), 99.5% (active); in assay [6] (setting [7]) it was 100% (active); in assay [6] (setting [8]), 100% (active); in assay [6] (at 50.0 µM) it was 99.5% (active).
In the case of `CCCCCCCCCCCCCCNCC(OCC)OCC`, the growth inhibition was 69% in assay [1] (setting [7]); 98% (active) in assay [1] (setting [8]); 90.7% (active) in assay [1] (at 50.0 µM); 62% in assay [2] (setting [7]); 99% (active) in assay [2] (setting [8]); 93.4% (active) in assay [2] (at 50.0 µM). The growth inhibition in assay [3] (setting [7]) was 83% (active); in assay [3] (setting [8]), 99% (active); in assay [3] (at 50.0 µM), 93.2% (active); in assay [4] (setting [7]), 61%; in assay [4] (setting [8]), 98% (active); in assay [4] (at 50.0 µM) it was 90.5% (active). The growth inhibition in assay [5] (setting [7]) was 75% (active); in assay [5] (setting [8]), 99% (active); in assay [5] (at 50.0 µM), 91.5% (active); in assay [6] (setting [7]) it was 85% (active); in assay [6] (setting [8]) it was 98% (active); in assay [6] (at 50.0 µM), 91% (active).
In the case of `O=[N+]([O-])c1cccc(S(=O)(=O)Cl)c1`, the growth inhibition in assay [1] (setting [7]) was -1%; in assay [1] (setting [8]), 10%; in assay [1] (at 50.0 µM) it was -15.3%; in assay [2] (setting [7]), 2%; in assay [2] (setting [8]) it was 3%; in assay [2] (at 50.0 µM) it was 14.9%. Moreover, the growth inhibition in assay [3] (setting [7]) was 1%; in assay [3] (setting [8]), 6%; in assay [3] (at 50.0 µM), 14.2%; in assay [4] (setting [7]), -3%; in assay [4] (setting [8]), 0%; in assay [4] (at 50.0 µM), 43.9%. For the same compound, the growth inhibition was -2% in assay [5] (setting [7]); 4% in assay [5] (setting [8]); 59.5% in assay [5] (at 50.0 µM); -1% in assay [6] (setting [7]); 2% in assay [6] (setting [8]); 33.5% in assay [6] (at 50.0 µM).
